KCNQ2 enhance = KCNQ2 (rat) channel potentiation | O88943 | CHO-K1 KCNQ2, FluxOR thallium flux fluorescence; active compounds read high | B-score at 10 µM | actives 0.54% (n = 310,000) | AID 2239;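 active = fluorescence ratio B-score at least 3 SD of library B-scores, with initial fluorescence B-score within 3 of them, cut at about 5.3 in these data; same plate scores as AID 2156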;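 also: B-score of peak minus minimum over baseline fluorescence ratio after K+ and Tl+ stimulus; positive B-score means potentiation of KCNQ2 with more thallium influx and brighter signal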
Target sequence (O88943 whole entry, looked up): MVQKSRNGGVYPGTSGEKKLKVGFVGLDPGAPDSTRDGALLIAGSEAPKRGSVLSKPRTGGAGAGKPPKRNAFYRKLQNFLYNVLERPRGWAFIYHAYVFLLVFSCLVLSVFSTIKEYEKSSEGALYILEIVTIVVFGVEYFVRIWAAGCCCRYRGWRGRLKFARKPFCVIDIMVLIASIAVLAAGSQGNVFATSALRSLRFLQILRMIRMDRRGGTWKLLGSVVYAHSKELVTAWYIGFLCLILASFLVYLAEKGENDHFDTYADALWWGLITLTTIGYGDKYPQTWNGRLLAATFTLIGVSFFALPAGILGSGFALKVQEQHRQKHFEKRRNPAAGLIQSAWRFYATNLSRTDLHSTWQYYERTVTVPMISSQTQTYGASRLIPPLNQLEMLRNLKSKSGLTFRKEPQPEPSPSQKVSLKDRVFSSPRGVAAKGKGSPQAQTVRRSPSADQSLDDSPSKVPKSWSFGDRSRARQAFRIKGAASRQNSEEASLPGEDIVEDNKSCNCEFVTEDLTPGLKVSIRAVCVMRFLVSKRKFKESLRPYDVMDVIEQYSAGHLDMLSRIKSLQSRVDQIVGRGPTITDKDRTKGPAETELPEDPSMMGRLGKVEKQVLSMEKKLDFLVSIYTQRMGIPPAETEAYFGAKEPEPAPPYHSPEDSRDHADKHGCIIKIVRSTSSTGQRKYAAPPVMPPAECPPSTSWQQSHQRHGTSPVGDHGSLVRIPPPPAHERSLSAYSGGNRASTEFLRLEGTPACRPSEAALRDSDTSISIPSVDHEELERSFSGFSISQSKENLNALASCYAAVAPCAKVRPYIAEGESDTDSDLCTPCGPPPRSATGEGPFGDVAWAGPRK
KCNQ2 block = inhibitors of rat KCNQ2 potassium channel | O88943 | CHO-K1 KCNQ2, FluxOR thallium flux, 20 min; active compounds read low | B-score at 10 µM | actives 1.1% (n = 310,000) | AID 2156;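 active = fluorescence ratio B-score at most minus 3 library SDs, with starting brightness B-score within 2 library SDs, cut at about -5.5 in these data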
* hit, by the source's call; i = inactive; x = no result given. Only some compounds are listed: those with a hit (about 1.6% of all), similar ones and a draw of the others.

SMILES	KCNQ2 enhance	KCNQ2 block
O=[N+]([O-])c1cc(Cl)ccc1N1CCCCC1	0.75	i
O=C(NCC(c1cccs1)N1CCOCC1)c1ccccc1NS(=O)(=O)c1cc([N+](=O)[O-])ccc1Cl (configuration not stated)	x	i
CCNC(=O)CCn1nc(-c2ccc(Cl)cc2)c2ccccc2c1=O	x	i
COc1cc(CNC(=O)c2cccc(COc3ccc(Cl)cc3)c2)cc(OC)c1	-5.93	-5.93*
CCOC(=O)C1=NN(C(=O)c2ccco2)C2(CC2)C1	0.13	i
c1ccc(Nc2scc(-c3ccccc3)[n+]2Cc2ccco2)cc1	-6.44	-6.44*
O=C(NNC(=S)Nc1ccccc1)c1cc(-c2cccnc2)nc2ccccc12	-6.12	-6.12*
COc1ccc(C(=O)NCCc2ccc(F)cc2)cc1OC	1.09	i
Cc1nc(N2CCN(S(=O)(=O)c3ccccc3C#N)CC2)c2c(-c3cccs3)csc2n1	x	i
CCCC1c2ccc(C)n2CCN1C(=O)Nc1ccccc1Cl (configuration not stated)	-7.17	-7.17*
COc1cccc(-c2cc3nc(-c4ccccc4)cc(N4CCCC(O)C4)n3n2)c1 (configuration not stated)	x	i
CCOC(=O)c1c(CN(CC)CC)oc2ccc(OC)cc12	x	i
COc1ccccc1C(=O)N/C(=C\c1ccccc1)C(=O)NC(Cc1ccccc1)C(=O)O (configuration not stated)	x	i
S=c1nc(-c2ccccc2)n(-c2ccccc2)[nH]1	0.07	i
CC(=O)/C(C#N)=C1\NC(=O)C(Cc2ccccc2)S1 (configuration not stated)	0.14	i
CN(C)c1cccc(/C=C(\C#N)c2ccccc2)c1	-5.68	-5.68*
COc1ccc(-c2nc(CN(CC3CCC(=O)N3)C(C)C)c(C)o2)c(C)c1C (configuration not stated)	-6.69	-6.69*
CCOC(=O)CN(C(=O)CSc1nnc(-c2ccc(OC)c(OC)c2)o1)c1ccc(F)cc1	-6.62	-6.62*
Cc1cc2c(OCC(O)CNCc3ccco3)cccc2[nH]1 (configuration not stated)	x	i
CCOC(=O)c1c(C)c(C#N)c2c3ccccc3ccn12	x	i
Cc1cc2cc(CCNC(=O)c3ccc(C)c([N+](=O)[O-])c3)c(=O)[nH]c2cc1C	x	i
CN(C)c1ccc(NC(=O)CN2C(=O)CC(c3ccccc3)=Nc3ccccc32)cc1	1.92	i
COc1ccc(Cn2nnnc2C(c2cc3cccc(C)c3[nH]c2=O)N2CCOCC2)cc1 (configuration not stated)	x	i
FC(F)(F)c1nnc(-c2ccccc2)nc1Oc1ccc(Cl)cc1Cl	-7.72	-7.72*
CS(=O)(=O)Nc1ccc(Br)cc1C(=O)c1ccccc1	x	i
SMILES	KCNQ2 enhance	KCNQ2 block
CCOC(=O)c1sc(NC(=O)/C=C/c2cnn(C)c2C)c(C(=O)OC(C)C)c1C	0.24	i
Cc1cc(C)c2sc(N(CCN(C)C)C(=O)c3ccc4ccccc4c3)nc2c1	-5.91	-5.91*
Cc1c(Cl)cccc1Nc1ccccc1C(=O)O	x	i
COC(=O)CNC(=O)c1ccc(NS(=O)(=O)c2cc([N+](=O)[O-])ccc2Cl)cc1	x	i
COc1ccc(CC(NC(C)=O)C(=O)NC2CCN(S(=O)(=O)c3ccc(NC(C)=O)cc3)CC2)c(OC)c1 (configuration not stated)	x	i
COc1ccc(Nc2nnc(SC(C(=O)Nc3ccc(OC)c(Cl)c3)c3ccccc3)s2)cc1 (configuration not stated)	x	i
NC(=O)c1ccc(NC(=O)COC(=O)C2(c3ccccc3F)CCCC2)cc1	1.85	i
O=C(O)c1cccc2cccnc12	0.14	i
CC(NC(=O)c1c(O)c2ccccc2n(C)c1=O)c1ccccc1 (configuration not stated)	-5.78	-5.78*
COc1ccc(N2C(=O)CC(N(CCc3ccc(S(N)(=O)=O)cc3)C(=S)Nc3ccccc3)C2=O)cc1 (configuration not stated)	x	i
CCOc1ccc(NC(=O)Nc2ccc3c(c2)nnn3C)cc1	1.08	i
CC(=O)c1c(C)[nH]c(C(=O)N2CCc3ccccc32)c1C	2.67	i
Cc1cccc(NS(=O)(=O)c2cc(C(=O)OC(C)C(=O)NCc3ccc4c(c3)OCO4)ccc2C)c1 (configuration not stated)	-6.4	-6.4*
CC1CCN(C(=O)C(Cc2ccccc2)n2cccc2)CC1 (configuration not stated)	x	i
CCOc1cc(NC(=S)Nc2ccccc2OC)c(OCC)cc1NC(=O)c1ccccc1C	-5.73	-5.73*
O=C(Cc1cccs1)NCCSc1c(-c2ccc(Cl)cc2)[nH]c2ccccc12	-7.07	-7.07*
COc1ccc(NC(=O)c2sc3nc(N4CCOCC4)c4c(c3c2N)CC(C)(C)OC4)cc1	x	i
OC(CNCc1ccco1)COc1ccccc1 (configuration not stated)	x	i
COC(=O)c1[nH]c2ccc(Cl)cc2c1NC(=O)CCN1CCOCC1	0.29	i
CCCC(=O)n1nc(-c2cccnc2)nc1NCc1cccs1	x	i
Cc1nc(N2CCN(c3ccccc3)CC2)nc2c1C(=O)CC(c1ccccc1)C2 (configuration not stated)	-6.13	-6.13*
Cc1csc(-c2cnn(-c3ccccc3)c2NC(=O)c2ccc(C(F)(F)F)cc2)n1	-5.91	-5.91*
Cc1ccc(C(=O)N/C(=C\c2cccnc2)c2nc3ccccc3[nH]2)cc1	x	i
COC(=O)N1CC(c2ccccc2)CC1=O (configuration not stated)	0.07	i
CCn1c(O)c(N=Nc2ccc(Cl)c(C(=O)O)c2)c2ccccc21	2.76	i
SMILES	KCNQ2 enhance	KCNQ2 block
O=C(Nc1cccc2ccccc12)N1N=CCC1c1ccccc1 (configuration not stated)	x	i
Cc1cc(C)cc(NC(=O)C2(c3ccccc3)CC2(Cl)Cl)c1 (configuration not stated)	-6.29	-6.29*
CCC(C(=O)N1CCN(c2cccc(Cl)c2)CC1)c1ccccc1 (configuration not stated)	-5.58	-5.58*
O=C(CCc1nc(-c2ccc(Cl)cc2)no1)NC1CCCCC1	0.17	i
CN1C(=O)C(CC(=O)NC2CCCCC2)N(C)C1=O (configuration not stated)	0.7	i
Cc1nc2c(c(=O)n1CCC1=CCCCC1)c1nc3ccccc3nc1n2/N=C/c1ccco1	-7.67	-7.67*
CCc1c(C)c2ccc(OCC(=O)NCC3CCC(C(=O)O)CC3)cc2oc1=O (configuration not stated)	0.55	i
CCOc1ccc(/C=C2\C(=O)c3ccccc3OC2c2ccccc2)cc1 (configuration not stated)	-6.2	-6.2*
O=C(O)c1ccc(COc2c(F)c(F)cc(F)c2F)cc1	-9.04	-9.04*
CCc1cc(=O)oc2cc(OC(=O)c3ccco3)ccc12	x	i
CCOc1cc(C)c(C(C)C)cc1S(=O)(=O)N1CC(C)OC(C)C1 (configuration not stated)	0.1	i
Cc1ccc(OCC(O)CNC2CCCC2)c(C)c1 (configuration not stated)	x	i
O=C(/C=C\c1ccccc1[N+](=O)[O-])Nc1ccccc1	x	i
CCOC(=O)C1CCCN(C(=O)c2cc(Nc3ccc(OC)cc3OC)nc3ccccc23)C1 (configuration not stated)	-7.62	-7.62*
Cn1c(C(=O)N2CCCCCC2)cc2c(=O)n(C)c3ccccc3c21	0.64	i
Cc1cccc(CSCCNC(=O)COc2ccc(Cl)cc2)c1	x	i
Cc1nc2sc(C(c3ccc(Cl)cc3)N3CCOCC3)c(O)n2n1 (configuration not stated)	x	i
O=C(NC1CCCCCCC1)c1cc(-c2ccccn2)nc2ccccc12	x	i

Screening results deposited in PubChem BioAssay by Johns Hopkins Ion Channel Center.
